Experiment [1] can be described thus: NCI Yeast Anticancer Drug Screen. Data for the rad50 strain (AID 155).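 Also: 0% = growth of vehicle-only cultures of the same strain.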 Conditions: S. cerevisiae rad50 strain growth inhibition; at 50.0 µM; stronger effect = higher value. A digest of the protocol: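 DNA repair mutant yeast, compound exposure, growth read-out; inhibition is taken relative to vehicle.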
Experiment [2] can be described thus: NCI Yeast Anticancer Drug Screen. Data for the mec2-1 strain (AID 157). The settings on record: S. cerevisiae mec2-1 strain, at 50.0 µM, stronger effect = higher value. In short, it runs like this: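 Cells of the genetically defined mec2-1 yeast strain are incubated with test compound. Inhibition of growth is calculated against vehicle-treated controls.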
A short description of experiment [3]: NCI Yeast Anticancer Drug Screen. Data for the sgs1 mgt1 strain (AID 161).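 Also: 0% = growth of cultures given vehicle only.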 Conditions: S. cerevisiae sgs1 mgt1 strain, at 50.0 µM, stronger effect = higher value. In short, it runs like this:
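Inhibition of yeast growth, normalised to vehicle-treated controls, is reported for a strain bearing genetic alterations in DNA damage repair.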

Experiment [4] in a line: NCI Yeast Anticancer Drug Screen. Data for the cln2 rad14 strain (AID 165).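 Also: 0% = growth equal to vehicle treated cultures.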 The settings on record: S. cerevisiae cln2 rad14 strain, at 50.0 µM, stronger effect = higher value. In short, it runs like this:
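The screen exposed genetically defined yeast (cln2 rad14) to test compounds and scored growth inhibition relative to vehicle-treated controls.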

A short description of experiment [5]: NCI Yeast Anticancer Drug Screen. Data for the bub3 strain (AID 167). Conditions: S. cerevisiae bub3 mutant strain, at 50.0 µM, stronger effect = higher value. A digest of the protocol: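 In this screen, a yeast mutant lacking normal mitotic checkpoint function is challenged with compound. Relative growth versus vehicle gives the inhibition value.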
The nature of experiment [6]: NCI Yeast Anticancer Drug Screen. Data for the mlh1 rad18 strain (AID 175). The settings on record: S. cerevisiae mlh1 rad18 strain growth inhibition; at 50.0 µM; stronger effect = higher value. In short, it runs like this: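 Compound-treated yeast growth, normalised to vehicle controls. Strain bears defined DNA repair mutations.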

The panel holds about 79,000 compounds, 15% with a hit somewhere; the sample as a whole holds those more often. A number with no mark means an inactive call. The source made the active and inactive calls. Rule as the data show it: active = growth inhibition above about 70%; inactive = the rest.

Turning to `O=c1oc2ccc(Cl)cc2c(OCCO)c1Cl`, the growth inhibition in experiment [1] is -5.2%; in experiment [2], 4.55%; in experiment [3] it was -4.45%; in experiment [4], -0.5%; in experiment [5], -5.95%; in experiment [6], -1.15%.
Regarding `O=C(CSc1nnc(-c2ccc(N=Cc3ccc(Cl)cc3)cc2)o1)Nc1ccc([N+](=O)[O-])cc1`, the growth inhibition in experiment [1] was 14.7%; in experiment [2], -7.65%; in experiment [3] it was 14.7%; in experiment [4] it was -53.8%; in experiment [5], -11.3%; in experiment [6], 14.9%.
For the compound `OC(c1cccnc1)C(CCc1ccccn1)c1ccccn1` (stereo not drawn), the growth inhibition in experiment [1] was 2.65%; in experiment [2] it was 13.1%; in experiment [3], -4.6%; in experiment [4], -46%; in experiment [5], 4.3%; in experiment [6], 4%.
In the case of `Cc1cccc2nc(-c3ccccn3)n(CCc3ccncc3)c12`, the growth inhibition in experiment [1] was 98.8% (active); in experiment [2], 99.2% (active); in experiment [3], 99.2% (active); in experiment [4], 98.1% (active); in experiment [5] it was 98.8% (active); in experiment [6], 98.7% (active).
`COc1ccc2c(c1)C1c3ccccc3CCN1CCC2` (stereo not drawn): the growth inhibition in experiment [1] was 20.8%; in experiment [2], 20.9%; in experiment [3] it was -23.1%; in experiment [4] it was 24.1%; in experiment [5], -8.4%; in experiment [6], 6%.
With `O=C(C[n+]1cccc(Br)c1)c1ccc(F)cc1`, the growth inhibition is 16.1% in experiment [1]; 19.9% in experiment [2]; 9.6% in experiment [3]; 21.4% in experiment [4]; 3.35% in experiment [5]; 10.2% in experiment [6].
On to `CNC(=O)OCCC(OC(=O)NC)C1CCC2C3CCC4CC(OC(=O)c5ccccc5)CCC4(C)C3CCC12C` (stereo not drawn), for which the growth inhibition in experiment [1] is 37%; in experiment [2], 1.7%; in experiment [3], 4.9%; in experiment [4], 23.3%; in experiment [5] it was -4%; in experiment [6] it was 8.8%.
Consider `CC1(C)CO/C(=C/C(=O)c2ccccc2)N1C(=O)c1ccccc1`, for which the growth inhibition in experiment [1] was -4.6%; in experiment [2] it was 11.7%; in experiment [3] it was -6.15%; in experiment [4], 1.55%; in experiment [5], 4%; in experiment [6] it was -0.45%.
Consider `CC(=O)c1cc([N+](=O)[O-])c[nH]1`, for which the growth inhibition in experiment [1] is 9.05%; in experiment [2], 1.45%; in experiment [3], 1.1%; in experiment [4], -19.1%; in experiment [5] it was 9.25%; in experiment [6] it was 0.5%.
Turning to `CCCC1=NCCO1`, the growth inhibition was -10.9% in experiment [1]; -26.6% in experiment [2]; -6.65% in experiment [3]; 0.45% in experiment [4]; -6.95% in experiment [5]; -13.7% in experiment [6].
`O=C1c2cc([N+](=O)[O-])ccc2-c2c(F)cccc21`: the growth inhibition in experiment [1] was 5.5%; in experiment [2], 8.25%; in experiment [3], -1%; in experiment [4], -32%; in experiment [5], 10.2%; in experiment [6] it was 4.1%.
Turning to `CC(C)=Cc1cc(CCC/C(C)=C/Cc2c(O)cc(C)c(C(=O)O)c2O)co1`, the growth inhibition is -9% in experiment [1]; -25.9% in experiment [2]; -1.75% in experiment [3]; -6.55% in experiment [4]; -18.9% in experiment [5]; -15.2% in experiment [6].
In the case of `Nc1cccn2cnnc12`, the growth inhibition is 0.1% in experiment [1]; 15.9% in experiment [2]; -4.6% in experiment [3]; 17.4% in experiment [4]; 23.1% in experiment [5]; 19.4% in experiment [6].
In the case of `NC(=S)SCCC(=O)N1CCCC1`, the growth inhibition in experiment [1] is -1.25%; in experiment [2], -10.1%; in experiment [3], -9.55%; in experiment [4], -19.6%; in experiment [5], -7.35%; in experiment [6], -1.7%.
Regarding `Nc1nc(N)c2c(Cl)c(CNc3ccc(C(=O)NC(CC(=O)O)CC(=O)O)cc3)ccc2n1`, the growth inhibition in experiment [1] was 19%; in experiment [2] it was 9.65%; in experiment [3], 22.2%; in experiment [4] it was -1.35%; in experiment [5], -4.05%; in experiment [6], 14.4%.
For `COc1cc2c(C)cc(O)cc2c2cc(O)c(C)cc12`, the growth inhibition in experiment [1] was 22.6%; in experiment [2], -1.55%; in experiment [3], -10.3%; in experiment [4], -5.9%; in experiment [5], -9.9%; in experiment [6] it was 91.8% (active).
In the case of `CC1CC[N-]CC1.CC1CC[N-]CC1.[Cl][Pt+2][Cl]`, the growth inhibition was -19.9% in experiment [1]; -6.7% in experiment [2]; -17.6% in experiment [3]; -34% in experiment [4]; -2.2% in experiment [5]; 5.8% in experiment [6].
Take `O=C(O)CCCCC(=O)c1ccccc1`: the growth inhibition was 30.6% in experiment [1]; 12.2% in experiment [2]; 21% in experiment [3]; -0.25% in experiment [4]; 26.6% in experiment [5]; 24.9% in experiment [6].
For `CCCC(O)C(C)C(O)CC` (stereo not drawn), the growth inhibition in experiment [1] is -9.85%; in experiment [2], -30.4%; in experiment [3] it was -22.2%; in experiment [4] it was -3.45%; in experiment [5], 1.4%; in experiment [6] it was -1.45%.
In the case of `OCCc1ccc2ccccc2c1`, the growth inhibition in experiment [1] was 4.05%; in experiment [2], -5.95%; in experiment [3], 3.05%; in experiment [4] it was -9.3%; in experiment [5], 13.8%; in experiment [6], -1.15%.
For the compound `CC(=O)Nc1ccc(-c2nnc(SCC(=O)Nc3ccccc3)o2)cc1`, the growth inhibition in experiment [1] is 2.3%; in experiment [2], 6.8%; in experiment [3], -4.95%; in experiment [4], -1.8%; in experiment [5], -14.6%; in experiment [6], -8.55%.
Turning to `COc1ccc(/C(=N\O)C(c2ccc(OC)cc2)C(Cl)(Cl)Cl)cc1` (stereo not drawn), the growth inhibition was 52.8% in experiment [1]; 38.9% in experiment [2]; 38.9% in experiment [3]; 14.7% in experiment [4]; 16.6% in experiment [5]; 44.9% in experiment [6].
Take `COC(=O)C1CCCC2(C1)OCCO2` (stereo not drawn): the growth inhibition in experiment [1] is 15.2%; in experiment [2], 5%; in experiment [3], -23.1%; in experiment [4] it was -10.2%; in experiment [5], -32.7%; in experiment [6], -2.75%.
Consider `c1ccc2c(c1)C(=NOc1nc3ccccc3c3ccccc13)c1ccccc1-2`, for which the growth inhibition is -4.85% in experiment [1]; 10.6% in experiment [2]; 8.75% in experiment [3]; 3.65% in experiment [4]; 7.95% in experiment [5]; 12% in experiment [6].
`O=c1[nH]cc(Nc2ccccc2)c(=O)[nH]1`: the growth inhibition in experiment [1] was -1.1%; in experiment [2], 2.35%; in experiment [3], 4.95%; in experiment [4] it was -35.2%; in experiment [5], -29.6%; in experiment [6] it was -9.65%.
With `COc1ccc(C(CC(=O)O)CC(=O)O)cc1[N+](=O)[O-]`, the growth inhibition is 0.75% in experiment [1]; -1.7% in experiment [2]; -2.1% in experiment [3]; -6.2% in experiment [4]; 15.9% in experiment [5]; 10.8% in experiment [6].
Consider `C=CCC1(C(=O)NC)c2ccccc2-c2ccccc21`, for which the growth inhibition in experiment [1] is -8.85%; in experiment [2], -6.4%; in experiment [3], 1%; in experiment [4], -18.8%; in experiment [5] it was 43.1%; in experiment [6] it was -38.1%.
As for `O=C(CCc1cccs1)OC1CCCCC1`, the growth inhibition was 9% in experiment [1]; 7.05% in experiment [2]; 4.4% in experiment [3]; 13.6% in experiment [4]; 9.35% in experiment [5]; 20.9% in experiment [6].
Take `CCCCCC/C=N/Nc1ccc([N+](=O)[O-])cc1[N+](=O)[O-]`: the growth inhibition in experiment [1] is 1.65%; in experiment [2] it was -18.9%; in experiment [3], -11.2%; in experiment [4], -48.2%; in experiment [5], -6.95%; in experiment [6], -4.9%.
`CN1C2CCC1C1N=NN(c3cc(C(F)(F)F)cc(C(F)(F)F)c3)C1(N1CCOCC1)C2` (stereo not drawn): the growth inhibition was -20.9% in experiment [1]; -9.6% in experiment [2]; -27.7% in experiment [3]; 0.35% in experiment [4]; -11.9% in experiment [5]; -21.8% in experiment [6].
For the compound `CCOC(=O)c1c(-c2ccccc2)csc1NC(=O)CN1CCCCC1`, the growth inhibition in experiment [1] is 28.6%; in experiment [2] it was 8.8%; in experiment [3], 14.7%; in experiment [4], 6.55%; in experiment [5] it was 17.9%; in experiment [6] it was 24.7%.
With `CC(O)c1cc2c(s1)C(=O)c1sccc1C2=O` (stereo not drawn), the growth inhibition was 90.6% (active) in experiment [1]; 93.5% (active) in experiment [2]; 92% (active) in experiment [3]; 91.2% (active) in experiment [4]; 91.9% (active) in experiment [5]; 91.2% (active) in experiment [6].
On to `Cc1nn(C(N)=S)c(C)c1N=Nc1ccc(Cl)cc1`, for which the growth inhibition in experiment [1] is 9.6%; in experiment [2] it was -0.25%; in experiment [3], 10.8%; in experiment [4], -62.8%; in experiment [5], -8.35%; in experiment [6], 19.9%.
Regarding `COC(=O)C(C(=O)C(=O)Nc1ccc(C(F)(F)F)cc1[N+](=O)[O-])c1csc(-n2nc(-c3ccccc3)cc2-c2ccccc2)n1` (stereo not drawn), the growth inhibition in experiment [1] is 19.9%; in experiment [2], 18.6%; in experiment [3], 42.5%; in experiment [4] it was -13.2%; in experiment [5], 23.4%; in experiment [6], 1.6%.
As to `NC1=CCNN1`, the growth inhibition in experiment [1] is 8.7%; in experiment [2], -21.9%; in experiment [3], 4.1%; in experiment [4] it was 4.1%; in experiment [5] it was 11.3%; in experiment [6], 14.4%.
Turning to `N#CCCCCCCCCC(=O)O`, the growth inhibition in experiment [1] was -14.6%; in experiment [2], -14.4%; in experiment [3] it was 6.9%; in experiment [4] it was -18.4%; in experiment [5] it was -39.5%; in experiment [6], -11.5%.
Regarding `Cc1[nH]c2ccc([N+](=O)[O-])cc2c1C`, the growth inhibition in experiment [1] was 19.1%; in experiment [2] it was -5.15%; in experiment [3], 32.1%; in experiment [4], 26.4%; in experiment [5], 25.4%; in experiment [6], 38.4%.
`C=C1CCC2[C@](C)(CCC[C@]2(C)C(=O)O)[C@@H]1CCc1ccoc1` (stereo partly drawn): the growth inhibition in experiment [1] is 70.8% (active); in experiment [2], 59.9%; in experiment [3], 73% (active); in experiment [4], 77% (active); in experiment [5] it was 73.8% (active); in experiment [6], 78.8% (active).

The values above are taken from PubChem BioAssay (NCI).
